Out of some 4,800 compounds screened, about 410 (8.5%) showed an effect of 50% or more. Only a selection was taken, and strong results are over-represented in it overall.

Usually % Inhibition stands for the drop in the measured response relative to a control, in per cent.

This test relates to Plasmodium falciparum. Kind of test: Confirmatory screen in NF54 pLDH assay, in single point, at 2uM, 72h. The note with it: timepoint 72 hour. It is filed as functional, Erythrocyte.
As to `Cc1ccc(CN2CC(=O)N(C)CC23CCCCC3)nc1`, the “% Inhibition” value amounted to -19%.

In the case of `O=C(NC[C@H]1C[C@@H]2CC[N@]1C[C@@H]2CN1CCC(Cc2ccccc2)CC1)Nc1ccccc1`, the “% Inhibition” value is 27%.

Regarding `CN1CC2(CN(Cc3cnc4ccc(Cl)cn34)C2)OC1=O`, the “% Inhibition” value is on record as 6%.

As to `O=C(NCc1ccc(Br)cn1)[C@H]1NCC12CCCC2`, the “% Inhibition” value is listed as 4%.

On to `C=CCN(C)C[C@H]1CN2CC[C@H]1C[C@@H]2CNC(=O)Nc1ccc(OC(F)(F)F)cc1`, for which the “% Inhibition” value was 17%.

Take `Cc1ccccc1[C@H](C)NC1=NCCO1`: the “% Inhibition” value is listed as 6%.

Consider `O=C1CCN(C(=O)c2ccc(F)c(Cl)c2)CC1`, for which the “% Inhibition” value turned out to be 13%.

Regarding `CCN1C[C@]2(COC)CC[C@H](OC)[C@@]34C5C[C@@H]6[C@@H](OC)C[C@@](O)(C5[C@H]6OC(=O)c5ccccc5)[C@@H](CC23)C14` (some centres undefined), the “% Inhibition” value was found to be 13%.

On to `O=C1NC(=O)C2(Cc3cccc(F)c3N3CCC(c4ccccc4)CC32)C(=O)N1c1ccccc1` (centres undefined), for which the “% Inhibition” value is -18%.

Regarding `CN1CC2CN(Cc3ccccc3)CC(C1)C2=O`, the “% Inhibition” value is on record as -5%.

Turning to `CCCC(=O)N(C(=O)CCC)c1ccc2[nH]c(=O)oc2c1`, the “% Inhibition” value is -1%.

As to `CNCCc1cc(OC)c(OC)c2c1ccc1cc(OC)c(OC)cc12`, the “% Inhibition” value was found to be 7%.

On to `O=C(c1ccccc1)c1cc(Cl)ccc1NC(=O)[C@H]1CC(=O)N(c2ccc(F)cc2)C1`, for which the “% Inhibition” value is 96%.

Turning to `Cn1cc(Br)cc1C(=O)C(Cl)(Cl)Cl`, the “% Inhibition” value worked out at -6%.

In the case of `c1cc(N2CC[C@@]3(CCCNC3)C2)c2sccc2n1`, the “% Inhibition” value came to 98%.

As for `COc1cnc(C(F)(F)F)nc1N1CCNCC1`, the “% Inhibition” value turned out to be 9%.

With `CN1CC[C@]2(CCN(c3ccnc4ccsc34)C2)C1`, the “% Inhibition” value was 97%.

`O=C1CCN(C(=O)c2ccc(Cl)c(Cl)c2)CC1`: the “% Inhibition” value is given as 12%.

As for `CC1CNCC(C)N1Cc1csc(C2CC2)n1` (centres undefined), the “% Inhibition” value was found to be -9%.

Take `C=CC1CN2CCC1CC2C12Nc3ccccc3C1(O)CCO2` (centres undefined): the “% Inhibition” value was determined as -15%.

Turning to `COc1ccc(-c2csc(-n3cc(C4=CCN(CCO)CC4)cn3)n2)cc1`, the “% Inhibition” value was determined as 40%.

Take `Cc1ccc(Cl)c(NC(=O)N2CCC[C@H](c3n[nH]c(=O)o3)C2)c1`: the “% Inhibition” value is 2%.

On to `CC(=O)N(C1CCN(Cc2ccccc2)CC1)C1(C(=O)Nc2ccc3[nH]ccc3c2)CCN(C)CC1`, for which the “% Inhibition” value worked out at 101%.

On to `CCC(CC)c1cc([C@H]2CN3CC[C@H]2C[C@@H]3CO)nc(-c2ccncc2)n1`, for which the “% Inhibition” value is given as 24%.

Regarding `COc1cc(OCC(=O)N2CCN([C@@H](C)Cc3ccccc3)CC2)cc(OC)c1OC`, the “% Inhibition” value was 3%.

Turning to `CN1CCC(N(C)C2CCCCC2N(C)C(=O)Cc2ccc(O)cc2)CC1` (centres undefined), the “% Inhibition” value was found to be 4%.

As for `CCc1nsc(N2CCC3CCC(C2)N3C)n1` (centres undefined), the “% Inhibition” value is -12%.

Consider `CCn1cnc2c(N3C4CCC3C(C(=O)OC(C)(C)C)C4)ncnc21` (centres undefined), for which the “% Inhibition” value is recorded as -8%.

For the molecule `CN1CCC2(CC1)CNc1ccccc12`, the “% Inhibition” value amounted to 0%.

As to `CN1CCc2nc3ccc(F)cc3c(C(N)=O)c2C1`, the “% Inhibition” value is recorded as -10%.

As to `COC(=O)CNc1cc(C)c([C@@](O)(C(=O)OC)C(F)(F)F)cc1OC`, the “% Inhibition” value was 6%.

In the case of `O=C(Cc1cnc2ccccn12)N1C[C@H]2CC[C@@H](C1)N(Cc1ccccn1)C2`, the “% Inhibition” value is given as 20%.

As for `CCC(CC)c1cc([C@H]2CN3CC[C@H]2C[C@@H]3CNS(=O)(=O)Cc2ccccc2)nc(-c2ccncc2)n1`, the “% Inhibition” value is reported as 60%.

In the case of `O=C1NC(=O)C2(Cc3cc(C(F)(F)F)ccc3N3CCCCC32)C(=O)N1c1ccccc1` (centres undefined), the “% Inhibition” value was determined as -21%.

`CN(C)C(=O)Oc1cccc2ccc(CN3CCC(N4CCN(c5ccc(C(F)(F)F)cn5)CC4)CC3)nc12`: the “% Inhibition” value turned out to be 5%.

For `CC(C)(C)NC(=O)C1CC2CCCCC2CN1` (centres undefined), the “% Inhibition” value is given as 2%.

On to `COCCn1ccc(C(=O)N[C@H]2CCc3nc(C(C)C)nn3C2)n1`, for which the “% Inhibition” value is 1%.

In the case of `COC(=O)c1cc(OC)cc2[nH]c(=O)oc12`, the “% Inhibition” value came out at -17%.

In the case of `O=S(=O)(NC12CCCC1CNC2)c1onc(C2CC2)c1Cl` (centres undefined), the “% Inhibition” value is 97%.

For `CCN(CC)C(=O)Oc1cc2nnnn2nc1-c1ccccc1`, the “% Inhibition” value is on record as 6%.

As to `Cc1cc(C(=O)NC2CC(C)n3ccnc32)nn1C(C)C` (centres undefined), the “% Inhibition” value came to 70%.

`COc1ccc(N2C[C@H]2c2ccncc2)cc1`: the “% Inhibition” value turned out to be 12%.

As to `C=CCCC(CN1C[C@H]2CC=CC[C@H]2C1)Oc1ncc(F)cn1` (some centres undefined), the “% Inhibition” value turned out to be 64%.

`CCC(CC)c1cc([C@H]2CN3CC[C@H]2C[C@@H]3CNC(=O)Cc2cccs2)nc(-c2ccncc2)n1`: the “% Inhibition” value was 7%.

Turning to `CC(C)N1C(=O)NC(=O)C2(Cc3ccccc3N3CCN(Cc4ccccc4)CC32)C1=O` (centres undefined), the “% Inhibition” value is 19%.

Turning to `Clc1ccc(C2CC(c3cccnc3)Nc3ncnn32)cc1` (centres undefined), the “% Inhibition” value worked out at -11%.

Consider `C[C@@H](Cc1ccc(O)cc1)NCc1cc[nH]n1`, for which the “% Inhibition” value is given as 12%.

Consider `COC(=O)COc1ccc(C#N)c(Cl)c1`, for which the “% Inhibition” value was 1%.

`O=C(N1CCN(C(c2ccccc2)c2ccccc2)CC1)C(O)(c1ccccc1)c1ccccc1`: the “% Inhibition” value was -14%.

Regarding `C[C@@H]1N=C(c2ccccc2)c2cc(Cl)ccc2N(CC(=O)Nc2cccc(C(F)(F)F)c2)C1=O`, the “% Inhibition” value was 11%.

As to `CC(C)(C)CC(C)(C)NCc1cccnc1`, the “% Inhibition” value worked out at -1%.

Consider `O=C(Cc1noc2ccccc12)N1CC2CCCC(C1)N2`, for which the “% Inhibition” value is 11%.

`CN(C)c1ccccc1NS(=O)(=O)c1c(Br)cc2[nH]c(=O)oc2c1Cl`: the “% Inhibition” value stood at 2%.

In the case of `CC(CCc1ccccc1)N1C(=O)NC(=O)C2(Cc3c(ccc4ccccc34)N(C)C2)C1=O` (centres undefined), the “% Inhibition” value was 6%.

Take `Cc1c(C(=O)N2CCC3(CC2)OCCO3)oc2ccc3c(c12)[C@@H](O)CC1(CCCCC1)O3`: the “% Inhibition” value is 10%.

On to `O=c1[nH]c2cc(NS(=O)(=O)c3ccc(C4CCCCC4)cc3)ccc2o1`, for which the “% Inhibition” value stood at -14%.

On to `CCCS(=O)(=O)NC[C@H]1C[C@@H]2CCN1C[C@@H]2c1cc(C(CC)CC)nc(-c2ccncc2)n1`, for which the “% Inhibition” value was 25%.

Consider `O[C@@]1(Cc2ccccc2)CN2CCC1CC2`, for which the “% Inhibition” value is recorded as 3%.

`CCOc1ccccc1NC(=O)c1cn(Cc2ccc(N)cc2)cn1`: the “% Inhibition” value is recorded as 6%.

`CN(C)[C@@H](Cn1c(=O)[nH]c2ccccc2c1=O)c1ccco1`: the “% Inhibition” value came out at -13%.

In the case of `Cc1cc(=O)c(OCC(=O)N2CCN([C@@H](c3ccccc3)c3ccc(Cl)cc3)CC2)c[nH]1`, the “% Inhibition” value is 74%.

`COc1ccc(CCN2C(=O)NC(=O)[C@@]3(Cc4c(ccc5ccccc45)N(C)C3)C2=O)cc1OC`: the “% Inhibition” value is reported as 6%.

Turning to `Cc1ccc(C2CC(c3cccnc3)Nc3ncnn32)cc1` (centres undefined), the “% Inhibition” value worked out at 7%.

With `c1ccc2c(CCNC3(c4nnnn4C4CCCCC4)CCCCC3)c[nH]c2c1`, the “% Inhibition” value was 16%.

Source of the values: ChEMBL document CHEMBL4888484, “Replenishing the malaria drug discovery pipeline: Screening and hit evaluation of the MMV Hit Generation Library 1 (HGL1) against asexual blood stage Plasmodium falciparum ,using a nano luciferase reporter read-out” (2022).
